# According to PubChem BioAssay AID504815 (NMMLSC, 2011):
# Measured potencies and affinities stand elsewhere. The source made the active and inactive calls.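 Rule for the calls: active = compounds with a tight curve fit, inhibition span over 25% and half-maximal concentration below 10 µM; inactive = the rest.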
# Molecular target: Beta-adrenergic receptor kinase 1 (Homo sapiens) (UniProt P25098)
# Assay: Second cherry pick dose-response of GRK2-aptamer binding blockers, biochemical bead flow cytometry (AID 504815)
# Conditions: biotinylated GRK2 beads, FAM-aptamer displacement; series mostly up to 33 µM
# Beta-adrenergic receptor kinase 1 (Homo sapiens), sequence (P25098 whole entry, looked up): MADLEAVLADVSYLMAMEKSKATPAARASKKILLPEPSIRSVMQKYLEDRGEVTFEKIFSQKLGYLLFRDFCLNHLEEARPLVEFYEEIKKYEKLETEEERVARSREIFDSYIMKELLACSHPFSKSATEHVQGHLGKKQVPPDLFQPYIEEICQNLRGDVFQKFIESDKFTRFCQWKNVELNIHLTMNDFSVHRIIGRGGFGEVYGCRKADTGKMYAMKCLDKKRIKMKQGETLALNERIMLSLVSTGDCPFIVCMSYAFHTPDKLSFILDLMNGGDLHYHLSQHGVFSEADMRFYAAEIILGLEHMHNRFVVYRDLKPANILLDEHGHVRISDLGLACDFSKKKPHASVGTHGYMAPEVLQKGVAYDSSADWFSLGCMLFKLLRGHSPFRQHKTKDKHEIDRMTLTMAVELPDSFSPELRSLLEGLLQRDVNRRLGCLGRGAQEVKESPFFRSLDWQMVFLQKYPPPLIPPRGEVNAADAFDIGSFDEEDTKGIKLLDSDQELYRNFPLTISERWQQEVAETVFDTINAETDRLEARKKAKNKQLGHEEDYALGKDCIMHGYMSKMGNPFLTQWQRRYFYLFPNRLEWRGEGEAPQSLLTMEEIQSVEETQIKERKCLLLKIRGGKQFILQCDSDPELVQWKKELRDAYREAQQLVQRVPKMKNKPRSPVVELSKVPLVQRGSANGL
row,Compound,outcome
1,CCOc1ccccc1NC(=O)CCS(=O)(=O)c1ccc(Br)cc1,inactive
2,O=C(CCS(=O)(=O)c1ccc(Br)cc1)NCCc1ccc(Cl)cc1,inactive
3,COc1ccc(Cl)cc1NC(=O)CCS(=O)(=O)c1ccc(Br)cc1,inactive
4,O=C(CCS(=O)(=O)c1ccc(Br)cc1)NCCc1ccccc1,inactive
5,COc1ccc(-c2csc3nc(-c4ccc(C)cc4)oc(=O)c23)cc1OC,inactive
6,O=C(CCS(=O)(=O)c1ccc(Br)cc1)NCc1cccs1,inactive
7,C#CCSc1nc2sc3c(c2c(=O)n1C)CCC3,inactive
8,COc1ccc([N+](=O)[O-])cc1NC(=O)CCS(=O)(=O)c1ccc(Br)cc1,inactive
9,O=C(CCS(=O)(=O)c1ccc(Br)cc1)NCc1ccco1,inactive
10,O=C(CCS(=O)(=O)c1ccc(Br)cc1)NC1CCCC1,inactive
11,CCN(CC)c1ccc(NC(=O)CCS(=O)(=O)c2ccc(Br)cc2)c(C)c1,inactive
12,O=C(CCS(=O)(=O)c1ccc(Br)cc1)Nc1cc(F)ccc1F,inactive
13,COc1ccc(CNC(=O)CCS(=O)(=O)c2ccc(Br)cc2)cc1,inactive
14,CCOc1ccc(NC(=O)CCS(=O)(=O)c2ccc(Br)cc2)cc1,inactive
15,O=C(CCS(=O)(=O)c1ccc(Br)cc1)NCc1ccc(F)cc1,inactive
16,CCc1ccccc1NC(=O)CCS(=O)(=O)c1ccc(OC)cc1,inactive
17,COC(=O)c1ccc(NC(=O)CCS(=O)(=O)c2ccc(Br)cc2)cc1,inactive
18,Cc1ccccc1NC(=O)CCS(=O)(=O)c1ccc(Br)cc1,inactive
19,O=C(CCS(=O)(=O)c1ccc(Br)cc1)Nc1ccc(Br)cc1F,inactive
20,CCc1ccccc1NC(=O)CCS(=O)(=O)c1ccc(Br)cc1,inactive
